The text below walks through data of PubChem BioAssay.

Active and inactive are the calls of the source. Unless noted, the rule behind the calls is not given here.

Assay [1] is described as follows: compounds binding Alexa647 anti-His antibody – biochemical, small-molecule microarray, 635 nm fluorescence, artefact control for SMM control protein annotation, primary screen (AID 1128).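 Note: score merges feature fluorescence with signal-to-noise for each printed compound spot.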 The conditions noted are these: higher = more signal.
Assay [2] relates to Human papillomavirus type 1a E7 protein (residues 1-88). Nature of the assay: HPV1a E7 small-molecule binders, primary screen, biochemical, small-molecule microarray, residues 1-88, 635 nm (AID 1129). The conditions noted are these: small-molecule microarray binding, fluorescence 635 nm; higher = more signal.
In assay [3] the target is Focal adhesion kinase 1 (Homo sapiens) (UniProt Q05397). Nature of the assay: PTK2 protein binding on printed compound slides – biochemical, small-molecule microarray, 635/667 nm fluorescence, BSA, DTT, primary screen (AID 1130).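 Note: composite of spot emission at 667 nm and signal to noise over triplicate slides.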 The conditions noted are these: 635 nm fluorescence, higher = more signal.
Sequence of Focal adhesion kinase 1 (Homo sapiens) (Q05397 whole entry, looked up): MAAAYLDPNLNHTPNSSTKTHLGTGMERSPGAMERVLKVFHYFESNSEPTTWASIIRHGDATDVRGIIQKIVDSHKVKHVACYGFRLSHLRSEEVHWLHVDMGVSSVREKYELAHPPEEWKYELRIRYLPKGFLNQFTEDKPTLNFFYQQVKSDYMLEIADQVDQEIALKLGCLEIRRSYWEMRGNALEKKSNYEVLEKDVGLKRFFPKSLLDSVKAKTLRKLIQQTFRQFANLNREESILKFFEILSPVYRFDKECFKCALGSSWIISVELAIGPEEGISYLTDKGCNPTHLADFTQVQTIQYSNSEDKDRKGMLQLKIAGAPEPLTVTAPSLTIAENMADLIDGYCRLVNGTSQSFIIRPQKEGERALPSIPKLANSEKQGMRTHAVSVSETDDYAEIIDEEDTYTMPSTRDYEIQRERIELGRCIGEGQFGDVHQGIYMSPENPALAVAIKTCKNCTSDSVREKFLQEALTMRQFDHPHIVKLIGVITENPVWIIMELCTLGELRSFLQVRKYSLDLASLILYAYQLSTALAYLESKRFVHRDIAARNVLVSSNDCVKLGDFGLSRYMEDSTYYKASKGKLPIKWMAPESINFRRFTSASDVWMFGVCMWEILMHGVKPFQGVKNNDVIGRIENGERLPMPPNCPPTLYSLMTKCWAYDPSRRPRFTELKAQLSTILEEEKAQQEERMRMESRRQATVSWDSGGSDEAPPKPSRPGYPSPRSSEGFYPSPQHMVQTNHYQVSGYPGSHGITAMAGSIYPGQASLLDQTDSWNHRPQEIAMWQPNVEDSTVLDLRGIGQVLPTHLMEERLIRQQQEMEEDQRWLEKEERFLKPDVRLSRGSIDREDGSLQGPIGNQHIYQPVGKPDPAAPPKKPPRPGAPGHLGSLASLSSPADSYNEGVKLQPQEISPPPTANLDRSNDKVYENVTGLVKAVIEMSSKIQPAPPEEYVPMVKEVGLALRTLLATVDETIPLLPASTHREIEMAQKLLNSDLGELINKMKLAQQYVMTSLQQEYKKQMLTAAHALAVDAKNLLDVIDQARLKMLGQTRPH
The subject of assay [4] is Fibrinogen (Alexa647-labelled). Nature of the assay: Alexa647-fibrinogen binding to printed small molecules – biochemical, small-molecule microarray, 635/667 nm fluorescence, artefact control for SMM control-protein annotation, profiling panel (AID 1131).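 Note: z-score merges 667 nm fluorescence with per-spot signal-to-noise over triplicate slides.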 The conditions noted are these: fibrinogen-A647 binding fluorescence, higher = more signal.
Assay [5] concerns the target Follistatin (Homo sapiens) (UniProt P19883). Nature of the assay: FST protein binding to printed compounds – biochemical, small-molecule microarray, 635/667 nm fluorescence, primary screen (AID 1132). The conditions noted are these: 635 nm fluorescence, higher = more signal.
Assay [6] concerns the target Fibroblast growth factor 2 (Homo sapiens) (UniProt P09038). Nature of the assay: basic fibroblast growth factor binding to printed compounds – biochemical, small-molecule microarray, 635/667 nm fluorescence, primary screen (AID 1133). The following applies: FGF2, fluorescence 635/667, higher = more signal.
The nature of assay [7]: JC-1 mitochondrial potential readout, lung cancer cells – cell-based, A549, JC-1 fluorescence, basal, 24 h, 100 nL, profiling panel (AID 1138).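 Note: A549 lung adenocarcinoma cells under basal conditions with no added stimulus; test concentration not given here.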 The following applies: higher = more signal.
Assay [8] concerns Lefty1. Nature of the assay: Lefty1 protein binding to printed compounds – biochemical, small-molecule microarray, 635/667 nm fluorescence, primary screen (AID 1139). The following applies: fluorescence 635/667, higher = more signal.
Assay [9] deals with wheat germ agglutinin (Triticum aestivum), Alexa647-labelled. Nature of the assay: Alexa647-WGA lectin binding to printed small molecules – biochemical, small-molecule microarray, 635/667 nm fluorescence, artefact control for SMM control-protein annotation, profiling panel (AID 1140).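 Note: score merges 667 nm feature emission with signal to noise over triplicate slides.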 The conditions noted are these: WGA-A647 binding, 635 nm fluorescence, higher = more signal.
Assay [10] has as its target Luciferin 4-monooxygenase (Photinus pyralis) (UniProt P08659). Nature of the assay: inhibition of purified Photinus pyralis luciferase – biochemical, luminescence, purified enzyme, 2006 set, primary screen (AID 1141).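 Note: cell-free assay with purified firefly luciferase at 100 ng per well in PBS; test concentration not given here.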 The conditions noted are these: purified firefly luciferase, SteadyGlo luminescence, 30 min; higher = more signal, called active from +8 up or from −8 down.

Assay [11] deals with Wnt5a (protein binding on small-molecule microarray). The experiment in a line: small molecules binding Wnt5a protein – biophysical, small-molecule microarray, 635/667 nm fluorescence, primary screen (AID 1142).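 Note: fluorescence read at 667 nm with signal to noise per printed feature.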 The conditions noted are these: 635 nm fluorescence, higher = more signal.
Assay [12] can be described thus: ATP-based viability of Huh7 replicon cells – cell-based, CellTiter-Glo luminescence, basal, 48 h, cytotoxicity control for HCV replication inhibitor project, primary screen (AID 1143).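 Note: Huh7 hepatoma cells carrying a hepatitis C replication reporter with no stimulus; test concentration not given here.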 The following applies: higher = more signal, called active from +8 up or from −8 down.
Assay [13] is described as follows: Pseudomonas biofilm growth suppression – PAO1 strain, BacTiter-Glo luminescence, LB-PBS, primary screen (AID 1144). The following applies: P. aeruginosa PAO1 biofilm, 12 h, higher = more signal.
Assay [14] is described as follows: basal CRE-LacZ reporter activity in PC12 – cell-based, unstimulated, primary screen (AID 1145). The conditions noted are these: no forskolin, luminescence, 4.5 h, higher = more signal, called active from +8 up or from −8 down.
The nature of assay [15]: forskolin-driven CRE-LacZ activity in PC12 – cell-based, CRE-LacZ reporter, forskolin-stimulated, primary screen (AID 1146).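 Note: PC12 cells with 6xCRE LacZ reporter stimulated by forskolin 10 µM; beta-galactosidase reporter signal reflecting CREB driven transcription.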 The following applies: luminescence, 4.5 h, higher = more signal, called active from +8 up or from −8 down.
Assay [16] addresses Streptavidin (Streptomyces avidinii) (UniProt P22629). The experiment in a line: compounds binding control protein streptavidin – biophysical, small-molecule microarray, 635/667 nm fluorescence, artefact control for SMM compound annotation, primary screen (AID 1147).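 Note: signal reflects streptavidin binding to arrayed compounds as a control protein.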 The conditions noted are these: higher = more signal.
The nature of assay [17]: probe aInhba binding on compound microarray – biochemical, small-molecule microarray, 635/667 nm fluorescence, primary screen (AID 1148).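 Note: score merges 667nm spot fluorescence with signal-to-noise for antibody binding to printed compounds.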 The conditions noted are these: higher = more signal.
The target in assay [18] is Torsin-1A (Homo sapiens) (UniProt O14656). The experiment in a line: TOR1A wild-type binding on microarray – cell lysate, small-molecule microarray, lysate, 635/667 nm, primary screen (AID 1149). The conditions noted are these: COS7 hTOR1A-WT lysate, 635 nm fluorescence, higher = more signal.
Sequence of Torsin-1A (Homo sapiens) (O14656 whole entry, looked up): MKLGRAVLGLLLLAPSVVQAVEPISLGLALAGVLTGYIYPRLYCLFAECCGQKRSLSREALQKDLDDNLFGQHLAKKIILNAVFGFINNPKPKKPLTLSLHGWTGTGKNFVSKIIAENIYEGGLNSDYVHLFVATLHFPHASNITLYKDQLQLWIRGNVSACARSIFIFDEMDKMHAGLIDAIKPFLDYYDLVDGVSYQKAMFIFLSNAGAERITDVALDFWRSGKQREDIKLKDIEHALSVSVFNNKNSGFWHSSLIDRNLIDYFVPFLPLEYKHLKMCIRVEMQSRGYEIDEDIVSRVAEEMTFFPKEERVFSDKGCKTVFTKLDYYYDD
For assay [19] the target is unchanged. Nature of the assay: torsin A mutant lysate binding on microarrays – cell lysate, small-molecule microarray, COS7 lysate, 635/667 nm fluorescence, primary screen (AID 1150).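 Note: score pools 667 nm emission and signal to noise measuring lysate protein binding.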 The following applies: COS7 hTOR1A mutant lysate, 635 nm fluorescence, higher = more signal.
Assay [20] relates to Sonic hedgehog protein (Shh). Nature of the assay: Sonic hedgehog microarray binding compounds – biochemical, small-molecule microarray, 635/667 nm fluorescence, primary screen (AID 1151).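 Note: Shh protein binding to compounds spotted on small-molecule microarray slides; score combines spot fluorescence intensity with signal-to-noise across triplicate slides.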 The conditions noted are these: 635 nm fluorescence, higher = more signal.

Sequence of Follistatin (Homo sapiens) (P19883 whole entry, looked up): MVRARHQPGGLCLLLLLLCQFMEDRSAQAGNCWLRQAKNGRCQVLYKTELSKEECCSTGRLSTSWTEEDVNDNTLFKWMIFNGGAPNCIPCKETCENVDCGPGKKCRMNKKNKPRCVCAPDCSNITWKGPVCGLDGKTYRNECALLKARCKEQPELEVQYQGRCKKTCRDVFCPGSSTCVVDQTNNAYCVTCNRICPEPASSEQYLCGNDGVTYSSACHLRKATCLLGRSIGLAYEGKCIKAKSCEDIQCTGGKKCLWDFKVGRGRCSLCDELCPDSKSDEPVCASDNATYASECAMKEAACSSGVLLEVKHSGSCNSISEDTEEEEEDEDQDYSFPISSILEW
Sequence of Streptavidin (Streptomyces avidinii) (P22629 whole entry, looked up): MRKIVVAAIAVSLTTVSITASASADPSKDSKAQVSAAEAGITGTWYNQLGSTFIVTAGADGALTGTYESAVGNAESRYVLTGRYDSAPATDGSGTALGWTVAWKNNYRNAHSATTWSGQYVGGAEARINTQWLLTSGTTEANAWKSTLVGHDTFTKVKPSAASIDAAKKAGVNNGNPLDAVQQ
Sequence of Luciferin 4-monooxygenase (Photinus pyralis) (P08659 whole entry, looked up): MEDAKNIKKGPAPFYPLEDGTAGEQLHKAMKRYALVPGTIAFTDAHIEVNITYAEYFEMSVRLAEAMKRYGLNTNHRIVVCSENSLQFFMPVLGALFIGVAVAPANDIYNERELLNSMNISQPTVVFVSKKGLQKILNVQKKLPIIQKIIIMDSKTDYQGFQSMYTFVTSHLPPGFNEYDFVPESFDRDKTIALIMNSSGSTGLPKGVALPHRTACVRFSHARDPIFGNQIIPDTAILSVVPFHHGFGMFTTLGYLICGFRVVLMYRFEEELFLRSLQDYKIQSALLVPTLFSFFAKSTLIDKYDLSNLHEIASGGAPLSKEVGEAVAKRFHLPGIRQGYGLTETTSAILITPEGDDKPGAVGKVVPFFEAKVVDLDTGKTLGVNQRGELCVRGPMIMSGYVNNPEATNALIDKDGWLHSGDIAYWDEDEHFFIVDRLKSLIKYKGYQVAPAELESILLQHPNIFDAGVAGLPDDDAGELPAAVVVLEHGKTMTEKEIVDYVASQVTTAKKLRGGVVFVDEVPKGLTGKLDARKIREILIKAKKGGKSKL
Sequence of Fibroblast growth factor 2 (Homo sapiens) (P09038 whole entry, looked up): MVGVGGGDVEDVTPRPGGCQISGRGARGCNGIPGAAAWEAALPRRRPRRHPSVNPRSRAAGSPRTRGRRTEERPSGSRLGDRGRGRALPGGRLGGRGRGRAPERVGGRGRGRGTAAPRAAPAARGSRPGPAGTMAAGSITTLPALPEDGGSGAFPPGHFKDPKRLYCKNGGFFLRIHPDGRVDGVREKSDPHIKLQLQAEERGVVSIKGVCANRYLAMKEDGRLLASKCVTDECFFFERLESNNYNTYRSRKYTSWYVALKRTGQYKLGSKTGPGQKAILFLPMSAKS

Take `CC(C)N1CC=CC23O[C@@H]4C=CCCOC(=O)C4[C@H]2C(=O)N(CCCCCCO)[C@@H]3C1=O` (stereo not given in full): the composite z-score in [1] is -0.112; in [2], -0.807; in assay [3], -0.268; in [4], -1.2; in assay [5], -0.851; in assay [6], -1.6. The composite z-score in assay [8] is -0.187; in [9] it was -1.32; in assay [11] it was -0.952; in assay [16], -0.717; in assay [17], -0.003; in assay [18], -1.12. Besides, the composite z-score in assay [19] is -1.57; in [20], 0.011. The z-score in assay [7] was 0.526; in [10], -0.127 (inactive); in assay [12], 0.471 (inactive); in assay [13], -0.454 (inactive); in assay [14] it was -0.488 (inactive); in assay [15], -0.905 (inactive).

Consider `COC(=O)CC=C[C@H](C)[C@H](CO)NS(=O)(=O)c1ccc(C)cc1`, for which the composite z-score in assay [1] was 0.422; in assay [2], 0.447; in [3] it was 0.265; in assay [4], 0.466; in assay [5], 0.525; in [6] it was 0.621. In addition, the composite z-score in assay [8] was 0.701; in [9], -0.037; in assay [11], 0.378; in assay [16], 0.293; in assay [17], -0.122; in [18] it was 0.375. The composite z-score in [19] is 0.0191; in [20], 0.82. Besides, the z-score was -0.655 in [7]; -0.54 (inactive) in assay [10]; -1.27 (inactive) in [12]; -0.0262 (inactive) in assay [13]; -0.434 (inactive) in assay [14]; -0.692 (inactive) in assay [15].

With `CC(C)(C)OC(=O)CC[C@]1(C(=O)NCc2ccccc2)N=C(c2ccc(OCCCO)cc2)O[C@H]1c1ccccc1`, the composite z-score in [1] worked out at 1.99; in assay [2] it was 1.26; in [3] it was 1.36; in assay [4], 0.983; in [5] it was 0.362; in assay [6], 0.487. The composite z-score is -0.326 in assay [8]; 0.732 in assay [9]; 1.01 in assay [11]; 1.58 in [16]; 0.347 in [17]; 0.712 in assay [18]. Also, the composite z-score in [19] was 1.11; in [20] it was -0.349. In addition, the z-score in assay [7] is 0.949; in assay [10], 0.172 (inactive); in assay [12] it was -3.16 (inactive); in assay [13] it was -1.77 (inactive); in [14], 0.699 (inactive); in assay [15], -1.23 (inactive).

In the case of `COC(=O)[C@H](C)NC(=O)CCC1CC(OC(=O)NCc2cccc3ccccc23)CC2(CCCC(COC(=O)NCC3CCCCC3)O2)O1` (stereo not given in full), the composite z-score in assay [1] came out at 0.876; in [2] it was 1.22; in assay [3], 0.234; in assay [4], 0.986; in [5], 0.591; in assay [6] it was 1.4. Further, the composite z-score in assay [8] was 1.09; in assay [9], 0.487; in assay [11] it was 0.835; in [16], 0.688; in assay [17], 0.0543; in [18] it was 1.02. The composite z-score in [19] worked out at 1.05; in [20] it was 1.43. For the same molecule, the z-score in assay [7] is -0.25; in [10], 0.925 (inactive); in [12], -0.426 (inactive); in assay [13], -0.803 (inactive); in assay [14], 0.91 (inactive); in [15] it was 1.76 (inactive).

On to `CCOC(=O)NN=C1C[C@@H](O)[C@@H](O)[C@@H]2[C@@H]3C(=O)N(C[C@@H]4CCCO4)C(=O)[C@@H]3CC[C@@H]12`, for which the composite z-score in [1] came to 0.193; in assay [2], 0.329; in assay [3] it was 0.295; in assay [4], 0.216; in assay [5] it was 0.306; in [6], 0.436. The composite z-score in [8] is 0.344; in assay [9], 0.386; in [11], -0.0127; in [16] it was 0.293; in assay [17] it was -0.0933; in assay [18], 0.298. Besides, the figures for the composite z-score in [19] and in [20] were 0.76 and 0.111, respectively. Moreover, the z-score in assay [7] was 0.39; in [10], -0.439 (inactive); in assay [12], 0.0688 (inactive); in assay [13], 0.139 (inactive); in [14], -0.658 (inactive); in [15], 0.75 (inactive).
